TRHR PAM – allosteric enhancers of human TRH receptor. P34981. enhancement, % at 2 µM. TRHR cells, fluo-8 calcium fluorescence, EC20 TRH enhancement. 360,000 tested, 0.66% active. AID 493056; in the data active = enhancement above about 30%
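TRHR-expressing cells loaded with fluo-8 calcium dye were read kinetically (ex 480/em 530) during compound addition, then stimulated with an EC20 of TRH (10 nM final). Enhancement of the Gq-mediated intracellular calcium response was scored.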
D1 potentiator – potentiators of human D1 dopamine receptor; HEK293 TREx D1 cells, calcium flux, dopamine EC20 potentiation; potentiation, % at 10 µM; 360,000 tested, 0.036% active; in the data active = potentiation above about 30%
Target sequence (P21728 whole entry, looked up): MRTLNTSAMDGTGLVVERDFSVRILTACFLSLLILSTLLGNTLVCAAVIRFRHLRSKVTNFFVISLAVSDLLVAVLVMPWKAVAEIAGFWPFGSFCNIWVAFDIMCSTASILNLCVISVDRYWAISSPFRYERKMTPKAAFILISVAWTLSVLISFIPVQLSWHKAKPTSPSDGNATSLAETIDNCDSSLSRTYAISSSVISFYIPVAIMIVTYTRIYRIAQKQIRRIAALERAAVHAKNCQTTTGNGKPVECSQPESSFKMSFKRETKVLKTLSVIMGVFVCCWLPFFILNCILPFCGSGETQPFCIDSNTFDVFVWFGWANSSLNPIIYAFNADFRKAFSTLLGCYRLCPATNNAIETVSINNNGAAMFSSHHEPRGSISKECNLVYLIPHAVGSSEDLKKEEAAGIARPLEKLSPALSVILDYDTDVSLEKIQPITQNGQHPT
D1 antagonist – human D1 dopamine receptor antagonism. HEK293 TREx D1 cells, calcium flux, dopamine EC80; active compounds read low. 360,000 tested, 3.2% active. AID 504652. P21728. activity change, negative = inhibition, % at 10 µM; in the data active = activity change below about -30%
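After overnight tetracycline induction at 30 C, force-coupled D1 HEK293 cells took up a no-wash calcium dye at room temperature. Compounds were added and monitored 180 s, and the response to EC80 dopamine was then recorded.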
TRHR ag – TRH receptor (human) agonism | TRHR cells, calcium flux fluo-8, FDSS agonist mode | activation, % at 2 µM | 360,000 tested, 0.18% active | AID 493084
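TRHR-expressing cells, plated overnight in medium with 10% serum, were loaded with fluo-8 calcium dye at room temperature. After a 10 s baseline, library compound was pin-added and calcium release was recorded kinetically (ex 480/em 530) as agonist response.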
D1 agonist – activates the human D1 dopamine receptor | 360,000 tested, 1% active | HEK293 T-REx D1 cells, calcium flux, agonist mode | activation, % at 2 µM | AID 504660
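Inducible HEK293 T-REx D1 cells, force-coupled to calcium signalling, were plated at 4000 cells/well with tetracycline and held overnight at 30 C. After no-wash calcium dye loading, compound-evoked calcium rise over 180 s flagged agonists.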
Of the large screens only hits and unclear results are named; the others gave an inactive call. Most compounds without a hit are left out; they make up all but 4.7% or so of the library. Rule as the data show it, unless noted: active = activation above about 30%; inactive = the rest.

Cc1cccc(C)c1NC(=O)Cn1nnc(C(=O)Nc2c(C)cccc2C)c1N	none
Cc1ccc(C)c(N2CCN(CCCNC(=O)c3cnn(-c4ccccc4)c3C3CCN(C(=O)OC(C)(C)C)CC3)CC2)c1	D1 antagonist -42
COCCOc1ccc(C(F)(F)F)cc1NC(=O)c1ccc(C)cc1	none
CSc1nnc(C)c(/C=C/Nc2ccc(C)cc2)n1	D1 agonist 46
CSc1cccc(NC(=O)Nc2ccc(Cl)cc2)c1	D1 antagonist -33
CC(C)(Oc1ccc(Cl)cc1)C(=O)NC1CCN(Cc2ccccc2)CC1	D1 antagonist -51
CC(Oc1cccc(Cl)c1)C(=O)N(C)CC(=O)Nc1ccc(N2CCOCC2)cc1 (centres undefined)	none
Cc1ccc(C)c(OCc2nnc(N)s2)c1	TRHR PAM 34.8
COc1ccc(CCNc2nc(-c3sc(N)nc3C)cs2)cc1OC	D1 antagonist -60.6
Cc1ccc(CN(Cc2ccco2)C(=O)COc2ccc(C)c(C)c2)cc1	none
Cc1cccc(OCC(=O)Nc2ccccc2C(=O)OCc2cc(=O)n3nc(C4CC4)sc3n2)c1	none
COc1ccc(S(=O)(=O)NNC(N)=S)cc1	TRHR PAM 31
COc1ccc(/C=c2\s/c(=C/C(=O)c3ccc(C)cc3)[nH]c2=O)c(OC)c1	TRHR ag 54, D1 agonist 136
CCC(/C=N/NC(=O)c1ccccc1F)CC	D1 antagonist -37
CC(=O)Nc1nc2n(n1)C(c1ccc(F)cc1)C=C(c1ccccc1)N2 (centres undefined)	none
CCCC(O)c1nc2ccccc2n1CCCCOc1ccc(OC)cc1 (centres undefined)	none
CC1CCCN(CC(O)COc2ccc(-c3ccccc3)cc2)C1 (centres undefined)	D1 agonist 41.6
N=C1C(c2nc3ccccc3[nH]2)=C(O)CN1c1ccc(F)cc1	D1 antagonist -30
Cc1ccc2oc(=O)c3cnn(CC(=O)N4CCN(c5ccccc5F)CC4)c3c2c1	none
CCc1nnc(NS(=O)(=O)c2ccc(NC(=S)NC(=O)/C=C/c3ccc(OC)cc3)cc2)s1	D1 antagonist -30.1
CC(C)Cc1ccc(C(=O)Nc2ccc(Cc3ccncc3)cc2)o1	TRHR PAM 38
O=C(NCc1ccc2c(c1)OCO2)c1nnc(Cc2ccc(F)cc2)o1	D1 antagonist -55.5
Cc1ccc(C(=O)Nc2ccc(SC(F)F)cc2)s1	D1 antagonist -33.8
COc1cccc(Cn2ccn(-c3ccc(F)cc3)c(=O)c2=O)c1	none
Cc1ccc(C(=O)Nc2cccc(C(=O)NCc3ccccc3)c2)cc1	none
Cc1cccc(OCCNc2ccc(C(F)(F)F)cc2[N+](=O)[O-])c1	none
CCCn1c(SCc2nc(-c3cc(OC)ccc3OC)no2)nnc1-c1ccc(Cl)cc1	none
Cc1ccccc1NC(=O)c1cc(N)ccc1N1CCCCC1	D1 antagonist -55
CCc1ccc(NC(=O)c2ccc3c(c2)c(C)c(C)n3Cc2ccccc2)cc1	none
COc1ccccc1C(C)Nc1ccc(S(=O)(=O)N2CCN(C)CC2)cc1[N+](=O)[O-] (centres undefined)	D1 antagonist -65
CC(=O)c1cccc(Nc2ncnc3c2cnn3C)c1	none
Cc1ccc(S(=O)(=O)c2c(N)n(Cc3ccco3)c3nc4ccccc4nc23)cc1C	D1 agonist 92
CCN1CCN(c2ccc(S(=O)(=O)N3CCOCC3)cc2NC(=O)c2cc(Cl)nc3ccccc23)CC1	D1 antagonist -33
COC(=O)c1ccccc1-c1c2ccc(=N)cc-2oc2cc(N)ccc12	D1 antagonist -56, TRHR ag 198, D1 agonist 507
O=C(N/N=C/c1ccc(OC(=O)c2ccccc2Cl)cc1)c1cc(O)cc(O)c1	none
COc1ccc(N(C)S(=O)(=O)c2cccc(C(=O)Nc3ccc(OC)nc3)c2)cc1	none
Cc1ccc(-n2c(=O)c3sccc3n(CC(=O)NC3CCCC3)c2=O)cc1	none (no result: D1 potentiator)
CC(C)(C)OC(=O)NCCCCCc1nnc(SCc2cccc(F)c2)o1	D1 antagonist -36
CC(C)(C)c1ccc(-n2ncc3c2CCCC3NC(=O)CCN2CCCCC2=O)cc1 (centres undefined)	none
Cc1ccc(NC(=O)c2cc(N3C(=O)C4CC=CCC4C3=O)ccc2N2CCOCC2)cc1Cl (centres undefined)	TRHR PAM 39
